Experimental data taken from PubChem BioAssay AID1745850 (National Center for Advancing Translational Sciences (NCATS), 2022).
The campaign covered roughly 2,100 compounds. About 260 (12%) were called active. About 58% were inconclusive and are not listed. Calls follow the shape of the dose curve; as a rule, active = well fitted cell-killing curve with a large enough effect; inconclusive = small, poorly fitted or top-dose-only effect, or effect the other way; inactive = flat fitted curve, though single readings scatter. This is one part of the list.

assay: Viability Counterscreen for Confirmatory qHTS for Inhibitors of ATXN expression; details: HEK-293 ATXN2-luc cells viability, CellTiter-Fluor, 24 h; activity change, negative = cytotoxicity: at the top concentration; also: nearly all actives have a fitted effect of over 50% in size
How it was run: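 Cells with an ATXN2-luciferase reporter were dosed in a dilution series for 24 h at 37 degrees C. Viability was read first with Gly-Phe-AFC at 25 uM final (fluorescence, ex 405/em 540), then SteadyGlo luminescence. Medium-only wells defined 100% inhibition.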
Potency is read from the fitted curve at half-maximal effect.

SMILES	Potency	activity change, negative = cytotoxicity
COC(=O)c1c(NC(=O)c2ccc([N+](=O)[O-])o2)sc2c1CCN(C(C)C)C2	28.2 µM (active)	
O=[N+]([O-])c1ccc(NC(c2ccccc2)c2ccc3cccnc3c2O)cc1 (stereo unspecified)	7.94 µM (active)	
COc1cc(/C=N/Nc2ccc(Cl)c(C(=O)O)c2)ccc1OC(=O)c1ccco1		1.6% (inactive)
Cc1ccc(C(=O)N2CCN(c3ccc(NC(=S)NC(=O)c4cccs4)cc3)CC2)cc1		-13.9% (inactive)
Cc1cccc(/C=C/C(=O)c2ccc([N+](=O)[O-])o2)c1	3.55 µM (active)	
CN(C)CCCN(C(=O)c1ccc(S(=O)(=O)N(C)Cc2ccccc2)cc1)c1nc2cc3c(cc2s1)OCO3	25.1 µM (active)	
CN1CCN(c2ccc(-c3cc(NC=O)c4ncc(-c5ccc(F)c(Cl)c5)n4c3)cc2)CC1	25.1 µM (active)	
COc1ccc(-c2cc(NC=O)c3ncc(-c4cccc(C(=O)NCCN(C)C)c4)n3c2)cc1		-18.6% [at 57.5 µM] (inactive)
O=C(Nc1cnn(C23CC4CC(CC(C4)C2)C3)c1)c1cnn2c(C(F)(F)F)cc(-c3ccco3)nc12	35.5 µM (active)	
Cc1cccc2sc(NNC(=O)c3ccc(S(=O)(=O)N4CC(C)CC(C)C4)cc3)nc12 (stereo unspecified)	11.2 µM (active)	
COc1ccc2c(c1)C(SCC(=O)NCCc1ccc(Cl)cc1)CC(C)(C)O2 (stereo unspecified)		-8.85% (inactive)
Cc1cccc(NC(=O)CCC(=O)N/N=C/c2ccc(O)cc2O)c1		-20.9% (inactive)
O=C(CC1NCCc2ccccc21)Nc1ccc(Cl)cc1 (stereo unspecified)		11.4% (inactive)
CN(CC(=O)Nc1cccc(F)c1)CC(=O)Nc1cccc2ccccc12		-16.6% [at 57.5 µM] (inactive)
CCOc1ccc(CCNC(=O)c2ccc(OCc3c(C)noc3C)cc2)cc1OCC		-11.7% (inactive)
Cc1cc(C)cc(NC(=O)CSc2nc3[nH]ncc3c(=O)[nH]2)c1		-5.78% (inactive)
Cc1ccc(SC2=C(Sc3ccc(C)cc3)C(=O)c3ccccc3C2=O)cc1		-12.3% [at 57.5 µM] (inactive)
Cc1nnc(SC(C)C(=O)Nc2ccc(Cl)cn2)n1Cc1ccccc1 (stereo unspecified)		-12.7% [at 57.5 µM] (inactive)
O=C(CNC(=O)c1ccccc1Br)N/N=C/c1cc(Br)ccc1O		-2.53% (inactive)
O=C(Nc1ccc(Cl)cc1)Nc1nc(-c2sccc2Br)cs1	10 µM (active)	
S=C(Nc1ccccc1)Nc1ccc(OCc2ccc(Cl)cc2Cl)cc1		-16.1% [at 57.5 µM] (inactive)
CC(=O)c1sc(C(C)(C)C)cc1NC(=O)/C=C/C(=O)O		-20% [at 57.5 µM] (inactive)
CCOc1cc(C=C(C(=O)OC)C(=O)OC)ccc1OCc1ccc([N+](=O)[O-])cc1	28.2 µM (active)	
Cc1c(N/N=C(\C#N)C(=O)c2ccccc2)c(=O)n(-c2ccccc2)n1C	12.6 µM (active)	
CNc1ccccc1C(=O)OC(C)C(=O)Nc1ccc(Cl)cn1 (stereo unspecified)		5.42% (inactive)
COc1ccc(CN(C)C(=O)c2cccc(NC(=O)CC3SC(N4CCCCC4)=NC3=O)c2)c(OC)c1 (stereo unspecified)	35.5 µM (active)	

SMILES	Potency	activity change, negative = cytotoxicity
Nc1ccc2c(c1)OC1(CCCC1)O2		-8.89% (inactive)
O=C(CSc1nc2ncc(Cl)cc2[nH]1)Nc1cccc(F)c1		-14% [at 57.5 µM] (inactive)
O=C(N/N=C/c1cc(Br)ccc1O)c1ccncc1		-3.23% (inactive)
CCOc1ccc(NC(=O)Nc2nnc(CC(=O)NCc3ccccc3)s2)cc1		-28.5% [at 57.5 µM] (inactive)
CCCCC(=O)OCC(=O)C1(O)Cc2c(O)c3c(c(O)c2C(OC2CC(NC(=O)C(F)(F)F)C(O)C(C)O2)C1)C(=O)c1c(OC)cccc1C3=O (stereo unspecified)	15.8 µM (active)	
Cc1cccn2c(=O)c3cc(C(=O)NCCN4CCOCC4)c(=N)n(Cc4ccc(F)cc4)c3nc12		-4.46% [at 57.5 µM] (inactive)
COc1ccc(O)c(/C=N/NC(=O)CSc2nnc(C)n2-c2ccccc2)c1		-23.6% (inactive)
CCCCCc1ccc(OCCC[n+]2ccccc2)c(CCCCC)c1	20 µM (active)	
CCCCOc1ccc(NC2=NC3(CCCC3)N=C(N)N2)cc1		-22.7% [at 57.5 µM] (inactive)
O=C(Nc1nc(-c2ccc(S(=O)(=O)N3CCOCC3)cc2)cs1)c1ccccc1		-26.6% (inactive)
Nc1cccc2c1C(=O)N(C(=O)/C=C/c1cccc(Br)c1)C2=O		2.1% [at 57.5 µM] (inactive)
C=CCN(C(=O)CSc1nc2c(sc3ccccc32)c(=O)n1CCN(CC)CC)c1ccccc1	25.1 µM (active)	
Cc1nc(SC2CC(=O)N(c3ccccc3)C2=O)n[nH]1 (stereo unspecified)		-11.3% [at 57.5 µM] (inactive)
O=C(NNC(=O)c1csc(-c2cnccc2C(F)(F)F)n1)c1ccc(C(F)(F)F)cc1		-18.1% (inactive)
CCC(=O)OC1(C(C)=O)CCC2C3CCC4=CC(=O)CCC4(C)C3CCC21C (stereo unspecified)		-8.08% [at 57.5 µM] (inactive)
O=C(Nc1cccnc1)C1Cc2c(-c3ccc4c(c3)OCO4)ccnc2O1 (stereo unspecified)		-4.94% (inactive)
COc1ccc(OCc2cccc(C(=O)Nn3cc([N+](=O)[O-])cn3)c2)cc1		-7.7% (inactive)
Cc1ccc(NC(=O)C2CCN(S(=O)(=O)c3ccc(N4CCCC4=O)cc3)CC2)cc1Cl		-8.48% (inactive)
CCCNC(=O)c1ccc2c(=O)c(O)c(-c3ccc(C)cc3)[nH]c2c1		-21.6% [at 57.5 µM] (inactive)
OC[C@@H]1[C@@H](c2ccc(F)cc2)C(c2ccccc2)=NN1c1ccccc1		28.7% [at 57.5 µM] (inactive)
COc1ccc(-c2c[n+]3c4n2CCCCC4=C(c2ccc(Br)cc2)C3)cc1		-28.7% (inactive)
CCOc1ccc(C(=O)Nc2ccc(Cc3ccncc3)cc2)cc1Br		-20.8% [at 57.5 µM] (inactive)
O=C1c2cccc3cc([N+](=O)[O-])cc(c23)C(=O)N1CCN1CCCC1	3.16 µM (active)	
CCOC(=O)c1ccc2ncc(C(=O)OCC)c(Nc3ccc(N4CCOCC4)cc3)c2c1	3.16 µM (active)	
CCOC(=O)c1c(NC(=O)COC(=O)c2ccccc2NC)sc(C(=O)N(C)C)c1C		-22.4% (inactive)
Cc1cc(Cl)ccc1-c1cc2nc(NCCCN(C)C)n(C)c(=O)c2s1		15% (inactive)

SMILES	Potency	activity change, negative = cytotoxicity
Cn1nnnc1Sc1ncnc2scc(Br)c12	20 µM (active)	
NS(=O)(=O)c1ccc(NC(=O)COC(=O)c2c3c(nc4ccccc24)/C(=C\c2ccc4c(c2)OCO4)CCC3)cc1		-16.4% [at 57.5 µM] (inactive)
CCc1nc2ccccc2c(C(=O)OCC(=O)Nc2ccc(NC(C)=O)cc2)c1C		-22.7% (inactive)
NC(Cc1ccccc1)c1csc(Nc2nccc(C(F)(F)F)n2)n1 (stereo unspecified)	14.1 µM (active)	
CCC1=C(CC2NCCc3ccccc32)CC2c3cc(OC)c(OC)cc3CCN2C1 (stereo unspecified)	10 µM (active)	
CC1(S(=O)(=O)O)CC(=O)c2ccccc2C1=O (stereo unspecified)		3.58% [at 57.5 µM] (inactive)
O=C(NNCc1ccccc1)c1ccccc1		-14.6% [at 57.5 µM] (inactive)
CC(=O)c1ccc(S(=O)(=O)N2CCN(CCOc3ccc(Br)cc3)CC2)cc1		-18.1% (inactive)
O=C1/C(=C\c2cc(Cl)c(O)c(Cl)c2)SC(=S)N1Cc1ccccc1	15.8 µM (active)	
COC(=O)N/N=C/c1cn(CC(C)COc2ccccc2)c2ccccc12 (stereo unspecified)		-29.4% [at 57.5 µM] (inactive)
NS(=O)(=O)c1ccc(CCNC(=O)c2cc(-c3ccccn3)nc3ccc(Br)cc23)cc1	35.5 µM (active)	
COc1cc(/C=C(/C#N)C(=O)NCCc2c[nH]c3ccccc23)ccc1OCc1ccccc1F	25.1 µM (active)	
Cc1cc(OCc2nc(N)nc(N)c2-c2ccc(Cl)c(Cl)c2)ccc1[N+](=O)[O-]		-12.4% (inactive)
COC(=O)c1ccccc1S(=O)(=O)NNC(=O)Nc1ccccc1		3.46% (inactive)
O=C(Nc1nonc1-c1ccc(Cl)cc1)c1ccccc1		-24.8% [at 57.5 µM] (inactive)
Cn1c(SCC(=O)N/N=C/c2ccc([N+](=O)[O-])s2)nnc1-c1ccccc1	22.4 µM (active)	
CN1Cc2c(N3CCOCC3)nc3sc(C(=O)c4ccccc4)c(N)c3c2CC1(C)C		-21% (inactive)
CC(C)=C1SC(N2CCN(c3ccc(C)c(Cl)c3)CC2)=NC1=O		-5.09% (inactive)
CCN(CC)CCNC(=O)c1ccc(NC(=O)Cc2cccc3ccccc23)cc1		-22.4% (inactive)
Cc1csc2c(N3CCN(C(=O)Nc4ccc(Cl)c(Cl)c4)CC3)ncnc12		-12.7% (inactive)
O=c1cc(N2CCN(c3ccccc3)CC2)[nH]c(=O)n1C1CCCCC1		-26.7% [at 57.5 µM] (inactive)
O=C(Nc1ccc(F)cc1)c1sccc1SCc1cccc(C(F)(F)F)c1		-26.1% [at 57.5 µM] (inactive)
O=C(NC(=S)N1CCN(c2ccc(F)cc2)CC1)c1cccs1		-5.03% (inactive)
Cc1cc(C)c(C)c(OC(=O)c2sc(Cl)nc2C)c1	28.2 µM (active)	
NNc1nc(N)c2c(n1)-c1ccccc1CC21CCCC1		-20.9% [at 57.5 µM] (inactive)
COc1ccc(C)cc1NC(=O)C(Sc1nnc(-c2ccncc2)n1-c1ccc(Cl)cc1)c1ccccc1 (stereo unspecified)		-12.9% (inactive)

SMILES	Potency	activity change, negative = cytotoxicity
N#CCc1nc2ccccc2c(=O)[nH]1		-3.15% [at 57.5 µM] (inactive)
CC(O)(c1ccccc1)c1nc(-c2ccncc2)cs1 (stereo unspecified)		-3.76% (inactive)
O=[N+]([O-])c1ccc(O)c(/C=N/Nc2ccccn2)c1	10 µM (active)	
CCn1c(C)nc2cc(C(=O)N/N=C/c3cccc(OC)c3O)ccc21		-17.1% (inactive)
COc1ccc(-c2nnc(NC(=O)c3ccc(S(=O)(=O)N4COCC4(C)C)cc3)o2)cc1		-23.2% (inactive)
NNc1ncnc2sc3c(c12)CCC3		-29.5% [at 57.5 µM] (inactive)
CCCOc1ccccc1C1NC(=O)NC(C)=C1C(=O)OCc1ccccc1 (stereo unspecified)		-14% (inactive)
OC(c1ccc(Cl)cc1)c1ncc(-c2cccc(C(F)(F)F)c2)[nH]1 (stereo unspecified)		2.6% (inactive)
O=C(CC1Sc2ccccc2NC1=O)NNc1cccc(Cl)c1Cl (stereo unspecified)		-3.89% (inactive)
CC[C@@H]1C(c2cccc(Cl)c2)=NN(c2ccc(Br)cc2)[C@H]1C(=O)N1CCOC1=O		11.8% [at 57.5 µM] (inactive)
Cc1cccc(N2CCN(S(=O)(=O)c3ccc4c(c3)C(C)(C)C(=O)N4C)CC2)c1C		-12% [at 57.5 µM] (inactive)
C=CCc1ccccc1OCC(O)CN1CCN(CCN2C(=O)c3cccc4cccc(c34)C2=O)CC1 (stereo unspecified)	31.6 µM (active)	
Cc1ccc2c(c1)-c1c(cnn1CC(=O)N1CCCN(Cc3ccccc3F)C1)CO2		-26.7% (inactive)
Cc1cccn2c(Nc3ccccc3)c(-c3ccccn3)nc12		-19% [at 57.5 µM] (inactive)
COC(=O)c1c(C)oc2ccc(N(C(=O)c3ccncc3)S(=O)(=O)c3ccc(C)cc3C)cc12		-23.2% (inactive)
O=C(CN1CCN(C(=O)c2ccc(-c3nc4ccccc4s3)o2)CC1)Nc1ccccc1Cl	3.55 µM (active)	
CC(C)C(=O)Nc1ccc(C(=O)N/N=C/c2cc(Br)cc(Br)c2O)cc1	28.2 µM (active)	
C/C(=N\NC(=O)C12CCC(C)(C(=O)O1)C2(C)C)c1ccccc1O (stereo unspecified)		-16.2% (inactive)
CCCC1CCC(c2ccc(C(=O)NN)cc2)CC1 (stereo unspecified)		-2.67% (inactive)
C[C@@H]1CC=C[C@@H]2[C@H]1C(=O)N(Cc1ccccc1)[C@H]2c1ccccc1Br		-29.3% [at 57.5 µM] (inactive)
N#Cc1ccc(-c2nc3cc(Cl)ccc3c(=O)n2O)cc1		-15.2% (inactive)
Cc1cc(C(=O)N/N=C/c2cc(Br)ccc2OC(=O)c2ccccc2)n[nH]1		-18.4% (inactive)
Cc1ccc(/C=C2/SC(=S)N(CCCC(=O)Nc3ccc(O)cc3)C2=O)cc1	28.2 µM (active)	
